MITF inh = human MITF inhibition, primary screen; O75030; AlphaScreen MITF homodimerization, bead proximity signal; inhibition, % at 2.6 µM; 650,000 compounds, 0.91% hits; AID 1259374; in the data active means inhibition above about 50%;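 further: 0% = vehicle wells with protein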
TEAD-YAP inh = TEAD-YAP interaction inhibition | HEK-TIYL cells, TEAD-Gal4/YAP UAS-luciferase luminescence | inhibition, % at 9.12 µM | 640,000 compounds, 1.4% hits | AID 1259422; in the data active means inhibition above about 32%;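 further: 0% = median of test compound wells and 100% = reference inhibitor wells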
FBW7 activator = human FBW7 E3 ligase activation, primary screen; 650,000 compounds, 0.13% hits; AlphaScreen FBW7–phospho-cyclin E peptide binding, activator screen; Q969H0; normalized activity (activation), % at 26.1 µM; in the data active means normalized activity above about 1.9%;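 further: purified mutant Fbw7 with reduced substrate affinity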
Target sequence (Q969H0 whole entry, looked up): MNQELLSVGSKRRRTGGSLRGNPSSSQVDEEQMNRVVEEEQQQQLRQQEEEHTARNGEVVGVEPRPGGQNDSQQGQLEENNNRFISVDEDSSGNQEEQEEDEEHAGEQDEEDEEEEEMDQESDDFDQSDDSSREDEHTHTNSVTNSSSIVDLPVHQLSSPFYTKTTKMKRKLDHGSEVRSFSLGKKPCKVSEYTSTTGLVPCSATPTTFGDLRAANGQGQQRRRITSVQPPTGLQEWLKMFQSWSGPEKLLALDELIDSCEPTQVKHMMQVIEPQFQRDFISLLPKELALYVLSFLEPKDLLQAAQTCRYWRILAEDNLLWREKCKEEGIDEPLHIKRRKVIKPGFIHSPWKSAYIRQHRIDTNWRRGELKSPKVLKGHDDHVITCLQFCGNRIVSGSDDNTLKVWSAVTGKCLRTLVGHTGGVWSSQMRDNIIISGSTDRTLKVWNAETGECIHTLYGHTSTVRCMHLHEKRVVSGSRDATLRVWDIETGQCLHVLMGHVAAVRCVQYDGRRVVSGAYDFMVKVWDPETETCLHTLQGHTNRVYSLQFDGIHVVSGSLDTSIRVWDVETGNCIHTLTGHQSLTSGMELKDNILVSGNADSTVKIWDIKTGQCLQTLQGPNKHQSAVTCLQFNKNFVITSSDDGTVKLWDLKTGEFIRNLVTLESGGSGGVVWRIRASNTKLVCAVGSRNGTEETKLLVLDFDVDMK
GPR151 ag = human GPR151 activation. Q8TDV0. PathHunter beta-arrestin GPR151 cells, luminescence. activation, % at 11.2 µM. 650,000 compounds, 1% hits; in the data active means activation above about 4.9%;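 further: 0% = median of compound wells and 100% = cells with positive control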
GPR151 conf act = human GPR151 activation, confirmation screen. shares compounds with GPR151 ag. GPR151 PathHunter beta-arrestin cells, luminescence, 90 min; % of EA-reagent control over plate median. activation, % at 11.2 µM. 6,700 tested, under 10 active. AID 1508609;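 active means mean percent activation across replicates above the confirmation screen cutoff of 4.91%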
GPR119 counter = GPR119 activation, counter-screen for GPR151 activators | GPR119 PathHunter beta-arrestin cells, luminescence, 90 min; 0 = compound-well median, 100 = enzyme-acceptor control | activation, % at 11.2 µM | shares compounds with GPR151 ag | 6,700 compounds, 0.3% hits;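 active means mean percent activation in the counterscreen above 29.09%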;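 further: counterscreen on off-target GPR119 to flag nonselective hits from the GPR151 activator screen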
Active calls of the source: *. An excerpt weighted towards active compounds, which were near 3.5% of everything screened.

CCOC(=O)c1c(NC(=O)CSc2n[nH]c(N)n2)sc(C(C)=O)c1C was read as MITF inh 6, TEAD-YAP inh -4, FBW7 activator 0, GPR151 ag 13*, GPR151 conf act 0 and GPR119 counter -3.
For CCOC(=O)N1CCN(c2c(NCCN3CCCC3)c(=O)c2=O)CC1 the results were MITF inh 1, TEAD-YAP inh -6, FBW7 activator 0, GPR151 ag 5.5*, GPR151 conf act 1 and GPR119 counter 10.
Screening CCC1Sc2cc(S(=O)(=O)CCC(=O)Nc3cccc(C)c3C)ccc2NC1=O (configuration not stated) returned MITF inh 0, TEAD-YAP inh 13, FBW7 activator 0 and GPR151 ag 0.
CC(NS(=O)(=O)c1ccc(OCC(=O)Nc2ccccc2)c(Cl)c1)c1ccccc1 (configuration not stated) was read as MITF inh -20, TEAD-YAP inh -3, FBW7 activator 0, GPR151 ag 6.1*, GPR151 conf act 1 and GPR119 counter 4.
Screening Cc1ccccc1Cn1c(N2CCC(C)CC2)nc2c1c(=O)n(C)c(=O)n2C returned MITF inh 14, TEAD-YAP inh 3, FBW7 activator 0 and GPR151 ag 0.
`O=C(NCCc1ccc(O)cc1)c1cnc(-c2ccc(N3CCOCC3)nc2)s1` gave MITF inh -2, TEAD-YAP inh 0, FBW7 activator 0, GPR151 ag 5.1*, GPR151 conf act -1 and GPR119 counter -4.
For OCCNCCCCOc1ccc(OCc2ccccc2)cc1 the results were MITF inh 5, TEAD-YAP inh 6, FBW7 activator 0, GPR151 ag 6.2*, GPR151 conf act 0 and GPR119 counter -18.
Screening O=[N+]([O-])c1ccc(Cl)c2c1C1C=CCC1C(c1ccccn1)N2 (configuration not stated) returned MITF inh 9, TEAD-YAP inh -5, FBW7 activator -1, GPR151 ag 5.1*, GPR151 conf act 0 and GPR119 counter 10.
Screening CCN(CC)c1c(-c2ccccc2)c2cc(Br)ccc2[nH]c1=O returned MITF inh 9, TEAD-YAP inh 17, FBW7 activator 0, GPR151 ag 5.9*, GPR151 conf act 0 and GPR119 counter 7.
`CC(C)c1nc(CNc2nc3nonc3nc2N(C)C)cs1` gave MITF inh 15, TEAD-YAP inh 3, FBW7 activator 0, GPR151 ag 6.8*, GPR151 conf act -1 and GPR119 counter -8.
CCC(C(=O)N1CCN(C)CC1)n1nc(C)c2sc3ccccc3c2c1=O (configuration not stated) was read as MITF inh 1, TEAD-YAP inh -7, FBW7 activator 0 and GPR151 ag 1.
Screening Cn1cc(/C=C2/CCC/C(=C\c3cnn(C)c3)C2=O)cn1 returned MITF inh 22, TEAD-YAP inh 2, FBW7 activator 0 and GPR151 ag 0.
Screening COc1ccc2[nH]c3ccc([N+](=O)[O-])cc3c(=O)c2c1 returned MITF inh -7, TEAD-YAP inh 12, FBW7 activator 0, GPR151 ag 5.7*, GPR151 conf act 0 and GPR119 counter -5.
CCc1ccc(NC(=O)C(=O)NCCC2CCCCN2S(=O)(=O)c2ccccc2)cc1 (configuration not stated) was read as MITF inh 18, TEAD-YAP inh 12, FBW7 activator 0 and GPR151 ag 2.
`CCC(C(=O)Nc1ccc(S(=O)(=O)N2CCC(C)CC2)cc1)c1ccccc1` (configuration not stated) gave MITF inh -17, TEAD-YAP inh -2, FBW7 activator 0, GPR151 ag 5.0*, GPR151 conf act 1 and GPR119 counter 4.
Screening Cc1ncc(CO)c2cc(-c3nnc(Nc4ccccc4F)s3)c(=O)oc12 returned MITF inh -3, TEAD-YAP inh -15, FBW7 activator 0, GPR151 ag 5.8*, GPR151 conf act -2 and GPR119 counter -14.
Screening COc1ccc(/C=N/NC(=O)CCC(=O)Nc2ccc(Cl)cc2C)cc1 returned MITF inh 12, TEAD-YAP inh 3, FBW7 activator 0, GPR151 ag 5.3*, GPR151 conf act 0 and GPR119 counter -1.
